Test results taken from PubChem BioAssay.

test system: Plasmodium falciparum Sir2 (PF13_0152, Sir2A); test: Plasmodium falciparum Sir2A binding compounds – biochemical, small-molecule microarray, 635 nm fluorescence, primary screen (AID 1098); conditions: fluorescence 635 nm, higher = more signal;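 also: score merges spot fluorescence intensity with its signal-to-noise ratio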

**Q.** For `Cc1ccc(S[C@]2(C(=O)NCCN3CCOCC3)CC(=O)N(Cc3ccccc3Cl)[C@@H]2c2ccc(CO)cc2)cc1`, which composite z-score is on record?
**A.** 0.588

**Q.** How did the composite z-score turn out when `C[C@@]1([C@@H](NC(=O)c2ccccc2)c2ccc(-c3ccccc3)cc2)C[C@H]1C1CCCCC1` was run?
**A.** -0.443

**Q.** With `COc1ccc(COC2OC[C@]3(C)[C@H]4C5=C(CN3C(=O)OC(C)(C)C)[C@H](C)C(CO)C(CO)C5CC[C@@H]24)cc1` (stereo not given in full) as the compound, how does the composite z-score read?
**A.** 1

**Q.** For `C=C(/C(=C/C[C@@H](OC(C)=O)c1ccc(OCCO)cc1)c1cnc2ccccc2c1)C(C)C`, which composite z-score is on record?
**A.** 1.2

**Q.** Which composite z-score does the source give for `C=CCOC(=O)[C@@H]1[C@H]2C(=O)O[C@H](c3ccccc3)[C@H](c3ccccc3)N2[C@H](c2ccc(OCCOC(=O)[C@@H]3C[C@@H]4C(=O)N[C@@H](Cc5ccccc5)C(=O)N4[C@@H]3c3ccc(O)cc3)cc2)[C@@]12C(=O)Nc1ccc(I)cc12` here?
**A.** 1.46

**Q.** How did the composite z-score turn out when `CCCCCC1=C2CNC(CCC)(C(=O)OC)C=C2C(C)C1=O` (stereo not given) was run?
**A.** 0.0288

**Q.** For `C=C(C)C1C(=C)CN([C@H](CO)c2ccccc2)C1=O` (stereo not given in full), which composite z-score is on record?
**A.** 1.35

**Q.** How did the composite z-score turn out when `O=C1C2C=CC(C(O)c3ccc(F)cc3)N(Nc3ccccc3F)C2C(=O)N1c1ccccc1` (stereo not given) was run?
**A.** 1.47

**Q.** For `CCOc1cc(C(O)C2C=CC3C(=O)N(c4ccccc4)C(=O)C3N2Nc2ccccc2)ccc1O` (stereo not given), which composite z-score is on record?
**A.** 0.716

**Q.** With `CCCCCN1CC=CC23O[C@@H]4/C=C\CCCOC(=O)C4[C@H]2C(=O)N(C(CO)C(C)C)[C@@H]3C1=O` (stereo not given in full) as the compound, how does the composite z-score read?
**A.** 1.24

**Q.** For `CC(CO)N1C(=O)[C@@H]2C3C(=O)OCCC/C=C\[C@H]3OC23C=CCN(c2ccc4ccccc4c2)C(=O)[C@@H]13` (stereo not given in full), which composite z-score is on record?
**A.** 0.0726

**Q.** With `COCCCNC(=O)C1N=C(c2ccc(OCCCO)cc2)N(c2ccccc2)O1` (stereo not given) as the compound, how does the composite z-score read?
**A.** 0.87

**Q.** Which composite z-score does the source give for `COCCOC(=O)N1C(=O)[C@@]2(c3cc(C#CCCO)ccc31)[C@H](C(=O)N1CCN(c3ncccn3)CC1)[C@H]1C(=O)O[C@H](c3ccccc3)[C@H](c3ccccc3)N1[C@@H]2c1ccccc1OCCO` here?
**A.** 0.748

**Q.** With `CS(=O)(=O)CCOC(=O)C1=CC(CCCO)=CC(c2ccc(CN3CCCC3)cc2)N(Cc2cc3c(cc2Br)OCO3)C=C1C(=O)OCCS(C)(=O)=O` (stereo not given) as the compound, how does the composite z-score read?
**A.** 1.52

**Q.** How did the composite z-score turn out when `CCOC(=O)[C@H]1CC=C2CC1C(=O)N1CCC[C@@H]1[C@@H]2O[Si](C)(C)C(C)(C)C` (stereo not given in full) was run?
**A.** -0.105

**Q.** Which composite z-score does the source give for `COC(=O)[C@@]1(Cc2ccccc2)[C@H]2c3cc(C(=O)N4CCCC4)n(Cc4cccc5ccccc45)c3C[C@H]2CN1C(=O)c1ccccc1` here?
**A.** 0.473

**Q.** With `CC(C)(C)OC(=O)CC[C@]1(C(=O)NCC(O)CO)COC(c2ccc(OCCCO)cc2)=N1` (stereo not given in full) as the compound, how does the composite z-score read?
**A.** 0.304

**Q.** Which composite z-score does the source give for `CCc1oc(CC[C@@H](CO)NC(=O)NCCn2cc(C3(O)CCCCC3)nn2)c(C(=O)OC)c1C(=O)OC` here?
**A.** 0.832

**Q.** With `COCCOC(=O)N1C(=O)[C@@]2(c3cc(C#Cc4ccc(OC)cc4)ccc31)[C@H](C(=O)N1CCCCCCC1)[C@H]1C(=O)O[C@H](c3ccccc3)[C@H](c3ccccc3)N1[C@@H]2c1ccc(OCCO)cc1` as the compound, how does the composite z-score read?
**A.** 1.37

**Q.** `O=C(NCc1ccccc1)[C@@H]1c2ccccc2C(=O)N(CC23CC4CC(CC(C4)C2)C3)[C@H]1c1ccc(CO)cc1` was tested. Which composite z-score did it give?
**A.** 1.6

**Q.** `COC(=O)[C@@]1(Cc2ccc(OC)cc2)[C@H]2c3cc(C(=O)N(C)C)n(Cc4cccc5ccccc45)c3C[C@H]2CN1C(=O)c1ccccc1` was tested. Which composite z-score did it give?
**A.** 0.971

**Q.** With `COc1ccc(C(O)C2C=CC3C(=O)N(c4ccccc4)C(=O)C3N2Nc2ccccc2F)cc1OCc1ccccc1` (stereo not given) as the compound, how does the composite z-score read?
**A.** 1.21

**Q.** How did the composite z-score turn out when `COc1ccc(CCNC(=O)[C@@]2(C)c3ccccc3C(=O)N(Cc3cc(F)cc(C(F)(F)F)c3)[C@H]2c2ccc(CO)cc2)cc1` was run?
**A.** 1.59

**Q.** `O=C1OCCC/C=C\[C@H]2OC34C=CCN(CCN5CCOCC5)C(=O)[C@H]3N(CCCO)C(=O)[C@@H]4C12` (stereo not given in full) was tested. Which composite z-score did it give?
**A.** 1.37

**Q.** With `COc1cc2c(cc1OC)CN(C(=O)[C@H]1[C@@H]3C(=O)O[C@@H](c4ccccc4)[C@@H](c4ccccc4)N3[C@@H](c3ccc(O)cc3)[C@]13C(=O)Nc1ccc(C#CC4=CCCCC4)cc13)CC2` as the compound, how does the composite z-score read?
**A.** 1.32

**Q.** With `C=CC[C@]12N=C(c3ccc(OCCCO)cc3)O[C@H]1c1ccccc1N(Cc1ccccc1)C2=O` as the compound, how does the composite z-score read?
**A.** 1.28

**Q.** Which composite z-score does the source give for `CN1C(=O)C2C=CC(C(O)c3ccccc3)N(Nc3ccccc3)C2C1=O` (stereo not given) here?
**A.** 1.54

**Q.** For `COc1ccc([C@H]2C[C@H]3C(Br)=C[C@@H]2C(=O)[C@]32CO2)cc1`, which composite z-score is on record?
**A.** 0.0371

**Q.** Which composite z-score does the source give for `CC(C)C(CO)N1C(=O)[C@@H]2[C@H]3C(=O)OCC=C[C@H]3OC23C=CCN(C(C)C)C(=O)[C@@H]13` (stereo not given in full) here?
**A.** -0.542

**Q.** Which composite z-score does the source give for `CCCCCN1CC=CC23O[C@@H]4/C=C\CCCOC(=O)C4[C@H]2C(=O)N(CCCO)[C@@H]3C1=O` (stereo not given in full) here?
**A.** 0.93

**Q.** Which composite z-score does the source give for `CCCC[C@@H]1C[C@H]1[C@@H](NC(=O)c1ccco1)c1ccc(C(=O)OC)cc1` here?
**A.** -0.433

**Q.** With `C=CCOC(=O)[C@H]1[C@@H]2C(=O)O[C@@H](c3ccccc3)[C@@H](c3ccccc3)N2[C@@H](c2ccc(OCCOC(=O)[C@@H]3C[C@@H]4C(=O)N[C@@H](CCCCN(C)C)C(=O)N4[C@@H]3c3ccc(O)cc3)cc2)[C@]12C(=O)Nc1ccc(I)cc12` as the compound, how does the composite z-score read?
**A.** 1.04

**Q.** `CN1C(=O)[C@]2(Cc3ccccc3)N=C(c3ccc(OCCCO)cc3)O[C@@H]2c2ccccc21` was tested. Which composite z-score did it give?
**A.** 1.19

**Q.** Which composite z-score does the source give for `CN(C)CCCNC(=O)[C@@]1(c2ccc([N+](=O)[O-])cc2)CC(=O)N(C2CCCCC2)[C@@H]1c1ccc(CO)cc1I` here?
**A.** 1.12

**Q.** `COCC(=C=CC[C@@H](O)c1ccccc1OCCO)C[C@@H](O)c1cc(Cl)cc(Cl)c1O` was tested. Which composite z-score did it give?
**A.** 0.781
